Screens: PubChem BioAssay, National Center for Advancing Translational Sciences (NCATS)
LmPK inhibitor: LmPK (Leishmania mexicana) enzyme inhibition; Q27686; purified LmPK, Kinase-Glo ATP luminescence, 1 h; Potency, µM (highest dose often 57.5 µM), inactives show at the top dose activity change, negative = inhibition, actives largely listed as inhibitors; actives 0.37% (n = 290,000); AID 1721
Target sequence (Q27686 whole entry, looked up): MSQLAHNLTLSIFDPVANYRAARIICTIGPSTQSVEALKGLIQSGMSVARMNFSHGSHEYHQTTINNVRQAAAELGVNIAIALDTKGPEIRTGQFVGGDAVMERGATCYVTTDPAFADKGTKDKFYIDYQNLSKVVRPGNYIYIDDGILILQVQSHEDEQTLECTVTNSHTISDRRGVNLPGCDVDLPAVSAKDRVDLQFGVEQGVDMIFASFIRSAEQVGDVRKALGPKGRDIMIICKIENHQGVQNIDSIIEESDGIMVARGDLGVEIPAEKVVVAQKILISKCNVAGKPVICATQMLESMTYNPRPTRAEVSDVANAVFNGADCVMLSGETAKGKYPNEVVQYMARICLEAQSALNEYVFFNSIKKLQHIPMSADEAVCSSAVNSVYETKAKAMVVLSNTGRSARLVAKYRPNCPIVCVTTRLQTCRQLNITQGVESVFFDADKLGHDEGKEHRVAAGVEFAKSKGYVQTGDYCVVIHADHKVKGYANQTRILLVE
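Purified LmPK (0.1 nM) converted ADP (0.1 mM) to ATP with PEP (0.5 mM) in imidazole buffer pH 7.2 with KCl and MgCl2, 1 h at room temperature. ATP was read by Kinase-Glo luminescence; data normalized to uninhibited and no-enzyme controls.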
TbPYK inhibitor: inhibitors of Trypanosoma brucei pyruvate kinase. TbPYK enzyme, Kinase-Glo Plus ATP luminescence, 45 min. Potency, µM (titrated, usually from 76.8 µM), inactives show top-dose activity, negative = inhibition, most hits filed as inhibitors. actives 0.12% (n = 410,000); note: nearly all actives have a fitted effect of over 50% in size
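Screened from lowest to highest concentration, compounds were pinned into TbPYK/substrate mixtures, and ADP (130 uM final) was added. Plates sat at room temperature for 45 min prior to Kinase-Glo Plus detection by luminescence.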
FBPA Giardia inh: blocks Giardia fructose-bisphosphate aldolase activity; A8B2U2; purified Giardia FBPA; Potency, µM (top dose mostly 59.6 µM), without a hit: at the top dose activity, negative = inhibition, hits mostly inhibitors; actives 0.71% (n = 290,000); AID 2451; note: nearly all actives have a fitted effect of over 55% in size
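40 nM FBPA preincubated 10 min at RT with compound (up to 57.5 uM final), then substrate plus GAPDH/TPI/NAD/arsenate coupling and diaphorase/resazurin added. Fluorescence read after 20 min at RT, 525/598 nm.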
RE007 growth inh: less growth of the S. pombe RE007 Vpr strain; S. pombe RE007 Vpr strain, BacTiter-Glo ATP luminescence, 24 h; actives 0.21% (n = 360,000); Potency, µM (series often up to 92.2 µM), for the others: at the top dose activity change, negative = less growth, usual class: inhibitors; AID 651644; active = well fitted falling curve with a large enough effect; inconclusive = small, poorly fitted or top-dose-only effect; inactive = no such curve, though single readings can be large or run the other way; note: nearly all actives have a fitted effect of over 50% in size
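Fission yeast strain RE007, carrying one chromosomally integrated HIV-1 vpr copy, was seeded at OD 0.01 in PMG+AL medium with 23 nL pinned compound. After 24 h at 30 °C and 99% humidity, viability was read by BacTiter-Glo luminescence.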
Numbers without * were called inactive; ? = inconclusive; . = no result given; ! = not confirmed by another sample; [ ] = another dose, or the depositor's remark. Rows were chosen to be rich in hits. Some 0.95% of all compounds tested hit in one or more screens of this group. Unless noted, calls come from the whole dose curve; as a rule, active = well fitted curve in the direction sought with a large enough effect; inconclusive = small, poorly fitted or top-dose-only effect, or another doubt; inactive = no such curve, though single readings can be large; an effect the other way counts as inactive or inconclusive. % is set by controls: 0 for no effect and ±100 for the full control effect; potency is the fitted concentration of half-maximal effect.

SMILES	LmPK inhibitor	TbPYK inhibitor	FBPA Giardia inh	RE007 growth inh
O=C1NCCCC2c3cc(O)c4ccccc4c3OC12N1CCCCC1 (stereo unspecified)	?	.	0.56µM*	.
O=C(Nc1ccc(-c2nc3ccccc3o2)cc1)C1CCCO1 (stereo unspecified)	16µM*	-25%	2%	?
COc1cc2[nH]c(Cl)c([N+](=O)[O-])c2cc1OC	2%	?	5µM*	5%
O=C(Nc1nnc(C2=COCCO2)o1)c1ccc(Br)cc1	2%	.	.	.
O=C(/C=C/c1cccs1)N1CCN(c2ccc(O)cc2)CC1	16µM*	-10%	-24%	137%
Cc1nnc(NC(=O)C(=O)c2cc(C)n(-c3ccc(C)c(C)c3)c2C)s1	.	3%	.	.
COc1ccc(C(=O)Nc2ccc3c(c2)OCCO3)cc1	25µM*	-19%	-22%	9%
COc1cccc(OCc2nn[nH]n2)c1	0%	-2%	?	4%
[N-]=[N+]=Nc1nc2c(N)ncnc2n1C1OC(CO)C(O)C1O (stereo unspecified)	.	.	-1%	.
COc1ccc(C(=O)c2ccc(N3CCN(C(=O)c4ccc(F)cc4)CC3)c(F)c2)cc1Br	9%	-6%	0%	10%
CN1CCC(O)(c2ccc(F)cc2)C(C(=O)c2ccc(F)cc2)C1 (stereo unspecified)	.	1%	.	.
CCOc1cc(C2CC(=O)N3CN(C4CCCCC4)CSC3=C2C#N)ccc1O (stereo unspecified)	-24%	?	0.79µM*	-8%
O=C(O)c1ccc(-c2ccccn2)s1	-2%	-11%	8%	27%
COc1ccc(C2CC(=O)N3CN(c4ccc(C)c(Cl)c4)CSC3=C2C#N)cc1 (stereo unspecified)	-14%	3.2µM*	?	0%
O=C1N=C(N2CCN(c3ccccc3)CC2)S/C1=C/c1cccs1	2%	0%	-5%	5%
Cn1c(NC(=O)C[n+]2cc(-c3ccc(Cl)c(Cl)c3)n3c2CCC3)cc(=O)n(C)c1=O	-1%	-1%	2%	32µM*
CCOC(=O)C1CCN(Cc2ccc(OC)cc2OC)CC1	-5%	-5%	?	1%
CCCOc1ccc2cc(-c3ccccn3)c(=O)oc2c1	10µM*	?	-8%	?
NC(=O)c1ccc[n+]([C@H]2O[C@@H](COP(=O)([O-])OP(=O)(O)OC[C@H]3O[C@@H](n4cnc5c(N)ncnc54)[C@H](O)[C@@H]3O)[C@H](O)[C@@H]2O)c1	.	-9%	.	5µM*
COc1ccc(N2CCN(C(=O)c3cccc(NC(=O)c4ccco4)c3)CC2)cc1	-7%	2%	.	-7%
CCOC(=O)c1csc(-c2sccc2Br)n1	16µM*	-22%	-6%	?
Cc1ccc(-n2[nH]c(C)c(C=Nc3cc(C)ccn3)c2=O)cc1	-20%	5%	-6%	28µM*
Clc1cnccn1	.	.	-2%[21.7 µM]	.
O[C@@H]1CO[C@H]2C1OC[C@@H]2O (stereo partly specified)	.	.	2%	.
NCCS	1%	-1%	16µM*!	0%
SMILES	LmPK inhibitor	TbPYK inhibitor	FBPA Giardia inh	RE007 growth inh
COCCCNC(=O)Cn1cnc2sc(C)c(S(=O)(=O)N3CCC(C)CC3)c2c1=O	.	4%	.	.
Cc1cc(=O)oc2cc(O[C@@H]3O[C@H](C(=O)O)[C@@H](O)[C@H](O)[C@H]3O)ccc12	.	.	5%	.
COc1ccc(-c2nc(-c3cccs3)no2)cc1	16µM*	-24%	0%	-27%
O=C(Nc1ccc(-c2nc3cccnc3s2)cc1)C1CCCO1 (stereo unspecified)	14µM*	?	8%	-17%
Cc1cc(N2CCOCC2)ccc1/C=C1\C(=O)NC(=O)N(c2ccccc2)C1=O	-5%	?	-13%	-10%
COc1ccc(CNc2cc(C)ccc2C)c(OC)c1OC	0%	-6%	6%	-8%
Clc1cccc(-c2nnc(-c3ccccc3)o2)c1	25µM*	-10%	3%	20µM*
O=C(/C=C/c1ccccc1[N+](=O)[O-])c1ccccc1Br	-2%	5%	0%	28µM*
CCCCOc1ccc(C(=O)NCC(=O)NCCOc2ccccc2OC)cc1	.	2%	.	4%
COc1cccc(C(=O)Nc2cccc(OC(C)=O)c2)c1	25µM*	-2%	13%	-7%
O=C1C=C(Nc2ccccc2O)c2ccccc2C1=O	-12%	4%	18µM*	?
CCCCCCCCCCCCCCCC(=O)OCC(COP(=O)(O)OCC[N+](C)(C)C)OC(=O)CCCCCCCCCCCCCCC (stereo unspecified)	.	1%	.	.
